Drawing on the supplement of paper PMC12297408, this text covers gametocyte viability for 47 compounds.

This assay concerns Plasmodium falciparum NF54/iGP1_RE9H ulg8 stage V gametocytes. The assay is described as follows: gametocyte viability (luciferase signal relative to DMSO control) (% of DMSO control); higher = less gametocytocidal activity, active = 50 or less. Particulars: exposure time: 72 h. In short, it runs like this:
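Gametocyte viability is reported relative to the average of DMSO vehicle wells on the same plate. The assay used day-12 stage V NF54/iGP1_RE9Hulg8 gametocytes at ~2.5% gametocytemia and 3% hematocrit, in 0.5% Albumax II medium, added to 96-well plates of compounds spotted in nanolitre volumes for final 10 µM or 1 µM, one well each. After 72 h at 37 °C, 90 µl was mixed with 10 µl D-luciferin (30 mg/ml), and luminescence was recorded with an IVIS Lumina II.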

SMILES strings stand for the structures. Where a name gives a salt, the structure may show the parent alone. About 40 (3%) of roughly 1,300 compounds showed activity. Shown is part of a subset that was picked to be rich in actives. A number with no mark means an inactive call.

With `C=CC(N)CCC(=O)O` (centres undefined) [Vigabatrin], the gametocyte viability (concentration: 1 µM) was 84.9 and the gametocyte viability (concentration: 10 µM) was 90.6.
For `COc1ccccc1N1CCN(CC(O)COc2cccc3ccccc23)CC1` (centres undefined) [Naftopidil dihydrochloride] the same measures were 90.8 and 83.2.
The corresponding values for `OC(Cn1cncn1)(Cn1cncn1)c1ccc(F)cc1F` [Fluconazole] are 83.4 and 86.9.
The corresponding values for `CCCc1nc2c(C)cc(-c3nc4ccccc4n3C)cc2n1Cc1ccc(-c2ccccc2C(=O)O)cc1` [Telmisartan] are 80 and 88.2.
With `CC(C)NCC(O)c1ccc(NS(C)(=O)=O)cc1` (centres undefined) [Sotalol hydrochloride], the gametocyte viability by setting is: (concentration: 1 µM) 83.1; (concentration: 10 µM) 92.1.
The corresponding values for `Nc1nc(CC(=O)Nc2ccc(CCNC[C@H](O)c3ccccc3)cc2)cs1` [Mirabegron] are 91.9 and 90.8.
The corresponding values for `CC(Oc1c(Cl)cccc1Cl)C1=NCCN1` (centres undefined) [Lofexidine] are 92.5 and 90.5.
The corresponding values for `O=C1Cc2cc(CCN3CCN(c4nsc5ccccc45)CC3)c(Cl)cc2N1` [Ziprasidone  Hydrochloride] are 82.9 and 71.6.
For the compound `COC1=C(OC)C(=O)C(CCCCCCCCCCO)=C(C)C1=O` [Idebenone], the gametocyte viability (concentration: 1 µM) was 88 and the gametocyte viability (concentration: 10 µM) is 86.8.
For `CC(C)c1ccc2oc3nc(N)c(C(=O)O)cc3c(=O)c2c1` [Amlexanox] the same measures were 80 and 81.5.
The corresponding values for `C=C1c2c(Cl)ccc(O)c2C(O)=C2C(=O)[C@]3(O)C(O)=C(C(N)=O)C(=O)[C@@H](N(C)C)[C@@H]3[C@@H](O)[C@H]12.O=C(O)c1cc(S(=O)(=O)O)ccc1O` [Meclocycline sulfosalicylate] are 80.9 and 83.5.
For `CC(C)c1nc(CN(C)C(=O)N[C@H](C(=O)N[C@@H](Cc2ccccc2)C[C@H](O)[C@H](Cc2ccccc2)NC(=O)OCc2cncs2)C(C)C)cs1` [Ritonavir], the gametocyte viability (concentration: 1 µM) is 66.4 and the gametocyte viability (concentration: 10 µM) was 36.5 (active).
For `COc1cc2nc(N3CCN(C(=O)C4COc5ccccc5O4)CC3)nc(N)c2cc1OC` (centres undefined) [Doxazosin mesylate] the same measures were 86.5 and 63.2.
For `CCCOc1ccc(C(=O)OCCN(CC)CC)cc1N` [Proparacaine hydrochloride] the same measures were 98.5 and 105.
The corresponding values for `Cc1ncc(C[n+]2csc(CCO)c2C)c(N)n1` [Thiamine hydrochloride] are 94 and 89.4.
As for `CCC(=O)[C@@]1(C)[C@H](C)C[C@H]2[C@@H]3CCC4=CC(=O)C=C[C@]4(C)[C@H]3[C@@H](O)C[C@@]21C` [Rimexolone], the gametocyte viability by setting is: (concentration: 1 µM) 89.4; (concentration: 10 µM) 85.3.
Consider `C[C@H]1[C@H](NC(=O)/C(=N\OC(C)(C)C(=O)O)c2csc(N)n2)C(=O)N1S(=O)(=O)O` [Aztreonam], for which the gametocyte viability reads like this: (concentration: 1 µM) 96.9; (concentration: 10 µM) 96.
As for `CN(C)CCN1C(=O)c2ccccc2N(C)c2ccccc21` [Dibenzepine hydrochloride], the gametocyte viability reads like this: (concentration: 1 µM) 84.8; (concentration: 10 µM) 91.3.
The corresponding values for `Cc1cc(N)c2ccccc2[n+]1CCCCCCCCCC[n+]1c(C)cc(N)c2ccccc21` [Dequalinium dichloride] are 83.5 and 36.1 (active).
With `C=C1/C(=C\C=C2/CCC[C@]3(C)[C@@H]([C@H](C)/C=C/[C@@H](O)C4CC4)CC[C@@H]23)C[C@@H](O)C[C@@H]1O` [Calcipotriene], the gametocyte viability reads like this: (concentration: 1 µM) 79.2; (concentration: 10 µM) 64.3.
For `NC(=O)c1ccc[n+]([C@@H]2O[C@H](COP(=O)([O-])OP(=O)(O)OC[C@H]3O[C@@H](n4cnc5c(N)ncnc54)[C@H](O)[C@@H]3O)[C@@H](O)[C@H]2O)c1` [Nadide] the same measures were 85.3 and 79.3.
For the compound `OCCN1CCN(CC/C=C2/c3ccccc3Sc3ccc(Cl)cc32)CC1` [Zuclopenthixol hydrochloride], the gametocyte viability by setting is: (concentration: 1 µM) 100; (concentration: 10 µM) 95.8.
For `CC(=O)OC[C@H]1O[C@@H]([S-])[C@H](OC(C)=O)[C@@H](OC(C)=O)[C@@H]1OC(C)=O.CCP(CC)CC.[Au+]` [Auranofin] the same measures were 82.6 and 3.03 (active).
The corresponding values for `OCCN(CCO)c1nc(N2CCCCC2)c2nc(N(CCO)CCO)nc(N3CCCCC3)c2n1` [Dipyridamole] are 64.1 and 41.1 (active).
The corresponding values for `CCN(CC)CCCC(C)Nc1ccnc2cc(Cl)ccc12` (centres undefined) [Chloroquine diphosphate] are 82.8 and 86.8.
In the case of `CC(=O)Nc1c(I)c(C(=O)N[C@H]2C(O)O[C@H](CO)[C@@H](O)[C@@H]2O)c(I)c(N(C)C(C)=O)c1I` (some centres undefined) [Metrizamide], the gametocyte viability (concentration: 1 µM) was 84.7 and the gametocyte viability (concentration: 10 µM) is 88.9.
For `N=C(N=C(N)N)N1CCOCC1` [Moroxidine hydrochloride] the same measures were 83.9 and 87.9.
On to `C[C@H](CCC(=O)O)[C@H]1CC[C@H]2[C@@H]3C(=O)C[C@@H]4CC(=O)CC[C@]4(C)[C@H]3CC(=O)[C@]12C` [Dehydrocholic acid], for which the gametocyte viability was 95.4 (concentration: 1 µM) and 93.6 (concentration: 10 µM).
`CC(=O)OCC(=O)[C@@]12OC3(CCCC3)O[C@@H]1C[C@H]1[C@@H]3CCC4=CC(=O)C=C[C@]4(C)[C@@]3(F)[C@@H](O)C[C@@]12C` [Amcinonide]: the gametocyte viability is 93.1 (concentration: 1 µM) and 92.1 (concentration: 10 µM).
For `NCCc1cc[nH]n1` [Betazole hydrochloride] the same measures were 94.2 and 94.2.
For `CN1CCCCC1CCN1c2ccccc2Sc2ccc([S+](C)[O-])cc21` (centres undefined) [Mesoridazine besylate] the same measures were 88.9 and 88.7.
In the case of `C#C[C@]1(O)CC[C@H]2[C@@H]3CCC4=CCCC[C@@H]4[C@H]3CC[C@@]21C` [Lynestrenol], the gametocyte viability (concentration: 1 µM) was 86 and the gametocyte viability (concentration: 10 µM) is 89.2.
Turning to `CC=C(C)C(=O)OC1C(OC(C)=O)C2(CO)C(O)CC3(C)C(=CCC4C5(C)CCC(OC6OC(C(=O)O)C(OC7OC(CO)C(O)C(O)C7O)C(O)C6OC6OC(CO)C(O)C(O)C6O)C(C)(CO)C5CCC43C)C2CC1(C)C` (stereo not drawn) [Beta-Escin], the gametocyte viability runs as follows: (concentration: 1 µM) 90.1; (concentration: 10 µM) 93.2.
For `CCCCCCCCCCCCCCCC[N+](C)(C)CCN(Cc1ccc(OC)cc1)c1ncccn1` [Thonzonium bromide] the same measures were 77 and 1.76 (active).
The corresponding values for `Nc1ccccc1S(N)(=O)=O` [2-Aminobenzenesulfonamide] are 98 and 95.8.
The corresponding values for `C[C@]12CC[C@@H]3c4ccc(O)cc4C[C@@H](CCCCCCCCC[S+]([O-])CCCC(F)(F)C(F)(F)F)[C@H]3[C@@H]1CC[C@@H]2O` (some centres undefined) [Fulvestrant] are 90.3 and 84.7.
As for `Cc1cccc(Nc2ccccc2C(=O)O)c1C` [Mefenamic acid], the gametocyte viability is 94 (concentration: 1 µM) and 94.6 (concentration: 10 µM).
The corresponding values for `CCN(CC)CCNC(C(=O)OCCC(C)C)c1ccccc1` (centres undefined) [Camylofine chlorhydrate] are 79.9 and 85.5.
Turning to `CCN(CCO)CCCC(C)Nc1ccnc2cc(Cl)ccc12` (centres undefined) [Hydroxychloroquine sulfate], the gametocyte viability is 83.3 (concentration: 1 µM) and 80.8 (concentration: 10 µM).
The corresponding values for `N=C(N)NC(=N)NCCc1ccccc1` [Phenformin hydrochloride] are 83.8 and 83.6.
The corresponding values for `CC[N+](CC)(CC)CCC(O)(c1ccccc1)C1CCCCC1` (centres undefined) [Tridihexethyl chloride] are 95.7 and 100.
For `CC(=O)OCC(=O)[C@@]1(O)CC[C@H]2[C@@H]3CCC4=CC(=O)CC[C@]4(C)[C@@]3(F)[C@@H](O)C[C@@]21C` [Fludrocortisone acetate] the same measures were 79.5 and 75.8.
Regarding `CCC1=C(C)CN(C(=O)NCCc2ccc(S(=O)(=O)NC(=O)N[C@H]3CC[C@H](C)CC3)cc2)C1=O` [Glimepiride], the gametocyte viability by setting is: (concentration: 1 µM) 97.7; (concentration: 10 µM) 101.
The corresponding values for `CC(C)Nc1cccnc1N1CCN(C(=O)c2cc3cc(NS(C)(=O)=O)ccc3[nH]2)CC1` [Delavirdine] are 92.5 and 95.8.
The corresponding values for `CSc1ccc2c(c1)C(N1CCN(C)CC1)Cc1ccccc1S2` (centres undefined) [Methiothepin maleate] are 86.1 and 75.3.
For `CN(C)c1ccc(O)c2c1C[C@H]1C[C@H]3[C@H](N(C)C)C(=O)C(C(N)=O)=C(O)[C@@]3(O)C(=O)C1=C2O` [Minocycline hydrochloride] the same measures were 83.1 and 83.3.
In the case of `Cc1ccc(C)c(OCCCC(C)(C)C(=O)O)c1` [Gemfibrozil], the gametocyte viability runs as follows: (concentration: 1 µM) 86.7; (concentration: 10 µM) 88.3.
